Results on six compounds are retold here after PubChem BioAssay.

Calls of active or inactive are those of the source.

Assay [1] concerns the target Albumin (Bos taurus) (UniProt P02769). Briefly: bovine serum albumin binders on microarray, profiling panel, artefact control for SMM control protein annotation, biochemical, small-molecule microarray, Alexa647 label, 635/667 nm fluorescence (AID 1118).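 Further: score merges 667 nm emission intensity and signal-to-noise per printed compound spot.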 The settings on record: BSA-A647 binding, fluorescence 635 nm, higher = more signal.
The nature of assay [2]: small-molecule microarray binders of probe aXIP, primary screen, biochemical, NeuroSMM set, 635/667 nm fluorescence (AID 1119).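 Further: probe is the protein aXip251-270 applied at 1 µg/mL to compound-printed slides; binding of probe to printed compounds measured as 667 nm fluorescence plus signal to noise.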 The following applies: higher = more signal, called active from +8 up or from −8 down.
Assay [3] is described as follows: small-molecule binders of probe aNOTCH3, primary screen, biochemical, small-molecule microarray, 635/667 nm fluorescence (AID 1120).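 Further: probe is a biotin-tagged antibody raised against NOTCH3 rather than NOTCH3 protein; score merges spot fluorescence near 667 nm with spot signal to noise.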 The following applies: higher = more signal.
Assay [4] is described as follows: small-molecule binders of probe aNOTCH2, primary screen, biochemical, small-molecule microarray, 635/667 nm fluorescence (AID 1121).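 Further: score merges feature fluorescence read at 667 nm with its signal to noise.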 The following applies: higher = more signal.
The target in assay [5] is Carbonic anhydrase 2 (Homo sapiens) (UniProt P00918). Briefly: CAII small-molecule binders, profiling panel, biochemical, small-molecule microarray, Alexa647-labelled CAII (AID 1122). The settings on record: CAII-A647 binding fluorescence, higher = more signal.
The nature of assay [6]: COS7 lysate on small-molecule microarray, probe aHis, 635 nm (AID 1123).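 Further: z-score combines 667nm fluorescence intensity with signal-to-noise per printed compound spot.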 The following applies: COS7 cell lysate, fluorescence, higher = more signal.
Assay [7] can be described thus: compound binding in COS7 lysate, probe aLAP1, primary screen, cell lysate, small-molecule microarray (AID 1124).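 Further: lysate comes from COS7 cells expressing LAP1 and is applied at 0.3 µg/mL; score merges spot fluorescence near 667 nm with signal-to-noise over triplicate slides.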 The following applies: probe aLAP1, fluorescence, higher = more signal.
In assay [8] the test system is Sam68 (KHDRBS1). Briefly: Sam68 small-molecule binders, primary screen, biochemical, small-molecule microarray, 635 nm fluorescence (AID 1125).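 Further: score merges 667 nm channel intensity with signal to noise over triplicate slides.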 The settings on record: small-molecule microarray binding, higher = more signal.
In assay [9] the test system is Chordin-like protein 2 (CHRDL2). Briefly: CHRDL2 small-molecule binders, primary screen, biochemical, small-molecule microarray, 635 nm fluorescence (AID 1126).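 Further: printed compound slides probed with Chrdl2 protein at 4 µg/mL for 1 h at 4 C; score merges 667 nm emission intensity with signal to noise over three replicate slides.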 The following applies: small-molecule microarray binding, fluorescence 635 nm; higher = more signal.
Assay [10] deals with Concanavalin-A (Canavalia ensiformis) (UniProt P02866). Briefly: ConA small-molecule binders, primary screen, artefact control for SMM control protein annotation, biochemical, small-molecule microarray, Alexa647 label, 635 nm (AID 1127).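 Further: z combines 667 nm emission intensity with signal-to-noise across three replicate slides.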 The settings on record: ConA-A647 binding fluorescence, higher = more signal.
Assay [11] in a line: anti-His antibody binders, primary screen, artefact control for SMM control protein annotation, biochemical, small-molecule microarray, 635 nm fluorescence (AID 1128).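 Further: score merges feature fluorescence with signal-to-noise for each printed compound spot.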 The settings on record: anti-His Alexa647 antibody binding, higher = more signal.
Assay [12] deals with Human papillomavirus type 1a E7 protein (residues 1-88). Briefly: HPV1a E7 small-molecule binders, primary screen, biochemical, small-molecule microarray, residues 1-88, 635 nm (AID 1129). The following applies: small-molecule microarray binding, fluorescence 635 nm; higher = more signal.
Assay [13] addresses Focal adhesion kinase 1 (Homo sapiens) (UniProt Q05397). Briefly: small-molecule microarray binders of FAK, primary screen, biochemical, 635/667 nm fluorescence, BSA, DTT (AID 1130).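 Further: composite of spot emission at 667 nm and signal to noise over triplicate slides.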 The settings on record: PTK2 binding, 635 nm fluorescence, higher = more signal.
The test system of assay [14] is Fibrinogen (Alexa647-labelled). As to the kind of experiment: fibrinogen binders on compound microarrays, profiling panel, artefact control for SMM control-protein annotation, biochemical, small-molecule microarray, 635/667 nm fluorescence (AID 1131).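 Further: z-score merges 667 nm fluorescence with per-spot signal-to-noise over triplicate slides.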 The settings on record: fibrinogen-A647 binding fluorescence, higher = more signal.
Assay [15] concerns the target Follistatin (Homo sapiens) (UniProt P19883). Briefly: follistatin binders on small-molecule microarrays, primary screen, biochemical, small-molecule microarray, 635/667 nm fluorescence (AID 1132). The settings on record: FST binding, 635 nm fluorescence, higher = more signal.
Assay [16] addresses Fibroblast growth factor 2 (Homo sapiens) (UniProt P09038). Briefly: FGF2 binders on small-molecule microarrays, primary screen, biochemical, small-molecule microarray, 635/667 nm fluorescence (AID 1133). The settings on record: small-molecule microarray binding, FGF2, fluorescence 635/667; higher = more signal.
Assay [17] is described as follows: mitochondrial membrane potential change in A549 cells, profiling panel, cell-based, JC-1 fluorescence, basal, 24 h, 100 nL (AID 1138).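 Further: A549 lung adenocarcinoma cells under basal conditions with no added stimulus; test concentration not given here.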 The following applies: higher = more signal.
The subject of assay [18] is Lefty1. Briefly: Lefty1 binders on small-molecule microarrays, primary screen, biochemical, small-molecule microarray, 635/667 nm fluorescence (AID 1139). The following applies: small-molecule microarray binding, fluorescence 635/667; higher = more signal.
The test system of assay [19] is wheat germ agglutinin (Triticum aestivum), Alexa647-labelled. Briefly: wheat germ agglutinin binders on compound microarrays, profiling panel, artefact control for SMM control-protein annotation, biochemical, small-molecule microarray, 635/667 nm fluorescence (AID 1140).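 Further: score merges 667 nm feature emission with signal to noise over triplicate slides.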 The following applies: WGA-A647 binding, 635 nm fluorescence, higher = more signal.
Assay [20] addresses Luciferin 4-monooxygenase (Photinus pyralis) (UniProt P08659). Briefly: firefly luciferase enzyme inhibitors, primary screen, biochemical, luminescence, purified enzyme, 2006 set (AID 1141).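 Further: cell-free assay with purified firefly luciferase at 100 ng per well in PBS; test concentration not given here.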 The following applies: SteadyGlo luminescence, 30 min, higher = more signal, called active from +8 up or from −8 down.

Concanavalin-A (Canavalia ensiformis), sequence (P02866 whole entry, looked up): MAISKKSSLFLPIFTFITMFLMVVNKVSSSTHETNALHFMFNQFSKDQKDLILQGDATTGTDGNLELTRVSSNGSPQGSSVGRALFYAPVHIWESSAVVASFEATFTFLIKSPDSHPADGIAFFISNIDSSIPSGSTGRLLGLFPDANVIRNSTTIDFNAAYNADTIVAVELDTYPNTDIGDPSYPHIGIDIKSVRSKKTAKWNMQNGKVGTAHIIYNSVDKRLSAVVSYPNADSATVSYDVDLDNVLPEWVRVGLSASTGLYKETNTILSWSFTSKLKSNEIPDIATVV
Albumin (Bos taurus), sequence (P02769 whole entry, looked up): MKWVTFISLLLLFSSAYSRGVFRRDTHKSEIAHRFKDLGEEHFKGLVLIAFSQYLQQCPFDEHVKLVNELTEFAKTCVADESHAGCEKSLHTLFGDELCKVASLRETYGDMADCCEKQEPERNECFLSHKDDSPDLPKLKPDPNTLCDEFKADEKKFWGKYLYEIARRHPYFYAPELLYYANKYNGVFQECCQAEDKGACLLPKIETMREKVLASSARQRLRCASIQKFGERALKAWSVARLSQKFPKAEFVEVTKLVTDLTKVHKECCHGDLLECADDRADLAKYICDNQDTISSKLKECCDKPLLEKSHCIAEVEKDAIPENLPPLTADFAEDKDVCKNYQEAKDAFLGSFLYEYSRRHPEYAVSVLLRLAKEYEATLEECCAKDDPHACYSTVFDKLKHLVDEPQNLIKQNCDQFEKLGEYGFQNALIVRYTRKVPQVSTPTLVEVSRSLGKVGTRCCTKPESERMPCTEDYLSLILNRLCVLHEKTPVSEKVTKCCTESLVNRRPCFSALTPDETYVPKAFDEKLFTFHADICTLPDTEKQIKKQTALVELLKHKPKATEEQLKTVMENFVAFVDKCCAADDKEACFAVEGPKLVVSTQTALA
Fibroblast growth factor 2 (Homo sapiens), sequence (P09038 whole entry, looked up): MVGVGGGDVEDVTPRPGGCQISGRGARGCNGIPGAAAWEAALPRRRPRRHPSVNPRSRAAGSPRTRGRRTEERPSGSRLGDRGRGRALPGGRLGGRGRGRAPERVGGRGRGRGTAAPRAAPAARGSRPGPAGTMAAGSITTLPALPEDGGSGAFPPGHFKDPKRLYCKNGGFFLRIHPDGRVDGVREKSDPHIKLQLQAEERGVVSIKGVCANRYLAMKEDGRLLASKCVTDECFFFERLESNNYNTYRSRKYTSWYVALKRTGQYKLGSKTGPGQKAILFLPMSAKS
Luciferin 4-monooxygenase (Photinus pyralis), sequence (P08659 whole entry, looked up): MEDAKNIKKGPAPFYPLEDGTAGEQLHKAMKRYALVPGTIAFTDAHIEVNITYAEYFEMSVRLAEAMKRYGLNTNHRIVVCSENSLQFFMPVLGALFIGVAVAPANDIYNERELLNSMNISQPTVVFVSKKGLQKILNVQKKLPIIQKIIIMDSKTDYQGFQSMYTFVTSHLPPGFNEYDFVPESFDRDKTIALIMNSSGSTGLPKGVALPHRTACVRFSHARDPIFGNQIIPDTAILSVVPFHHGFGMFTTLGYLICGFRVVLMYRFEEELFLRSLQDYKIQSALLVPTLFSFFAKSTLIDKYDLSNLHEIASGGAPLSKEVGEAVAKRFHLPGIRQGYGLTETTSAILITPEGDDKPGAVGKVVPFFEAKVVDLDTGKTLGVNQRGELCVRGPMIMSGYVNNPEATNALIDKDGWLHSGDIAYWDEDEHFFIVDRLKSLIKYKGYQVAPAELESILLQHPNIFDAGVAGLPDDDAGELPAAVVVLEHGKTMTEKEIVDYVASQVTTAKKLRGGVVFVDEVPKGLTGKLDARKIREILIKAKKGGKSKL
Follistatin (Homo sapiens), sequence (P19883 whole entry, looked up): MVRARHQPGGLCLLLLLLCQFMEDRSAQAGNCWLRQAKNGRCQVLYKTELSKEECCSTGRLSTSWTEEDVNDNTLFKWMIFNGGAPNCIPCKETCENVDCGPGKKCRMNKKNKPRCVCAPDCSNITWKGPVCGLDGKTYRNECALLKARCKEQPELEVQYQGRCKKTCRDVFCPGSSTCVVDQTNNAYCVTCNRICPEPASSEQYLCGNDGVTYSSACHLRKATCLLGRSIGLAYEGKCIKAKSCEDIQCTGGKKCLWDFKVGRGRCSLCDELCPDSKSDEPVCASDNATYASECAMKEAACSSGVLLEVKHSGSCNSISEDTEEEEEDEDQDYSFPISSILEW
Focal adhesion kinase 1 (Homo sapiens), sequence (Q05397 whole entry, looked up): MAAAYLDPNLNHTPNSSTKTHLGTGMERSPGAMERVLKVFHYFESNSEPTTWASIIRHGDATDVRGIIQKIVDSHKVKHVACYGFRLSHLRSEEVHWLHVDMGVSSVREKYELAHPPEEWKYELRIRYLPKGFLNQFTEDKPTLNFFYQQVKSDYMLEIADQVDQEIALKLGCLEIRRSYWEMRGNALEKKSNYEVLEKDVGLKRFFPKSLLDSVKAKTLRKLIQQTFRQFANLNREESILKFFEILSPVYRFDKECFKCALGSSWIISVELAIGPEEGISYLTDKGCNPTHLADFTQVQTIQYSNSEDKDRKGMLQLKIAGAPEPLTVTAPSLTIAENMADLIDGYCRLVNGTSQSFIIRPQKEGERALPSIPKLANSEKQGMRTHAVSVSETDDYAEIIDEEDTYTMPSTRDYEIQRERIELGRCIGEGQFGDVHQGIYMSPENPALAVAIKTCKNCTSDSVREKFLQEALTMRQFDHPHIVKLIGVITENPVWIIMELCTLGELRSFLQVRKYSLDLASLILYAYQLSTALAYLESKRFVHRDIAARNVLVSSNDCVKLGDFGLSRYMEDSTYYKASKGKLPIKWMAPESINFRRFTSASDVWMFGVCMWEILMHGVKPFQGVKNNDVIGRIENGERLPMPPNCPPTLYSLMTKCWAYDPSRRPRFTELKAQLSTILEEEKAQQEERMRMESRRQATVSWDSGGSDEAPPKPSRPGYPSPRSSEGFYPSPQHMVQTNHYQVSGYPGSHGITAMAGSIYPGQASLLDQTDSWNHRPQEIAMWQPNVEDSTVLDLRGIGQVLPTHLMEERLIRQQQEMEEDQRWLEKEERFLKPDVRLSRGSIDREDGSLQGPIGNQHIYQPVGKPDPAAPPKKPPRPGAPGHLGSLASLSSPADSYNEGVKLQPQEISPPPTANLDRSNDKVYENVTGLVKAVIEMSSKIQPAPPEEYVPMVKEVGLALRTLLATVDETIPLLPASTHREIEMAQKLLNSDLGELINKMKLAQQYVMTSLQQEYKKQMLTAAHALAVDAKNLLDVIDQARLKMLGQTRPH

For `CC(C)C[C@@H]1NC(=O)[C@@H]2C[C@H](C(=O)NCCCCCCN)[C@H](c3cccc(OCCO)c3)N2C1=O`, the composite z-score in assay [1] was 0.586; in assay [3] it was 0.16; in assay [4], -0.0859; in [5], 0.659; in assay [6], 2.22; in assay [7], 0.636. Moreover, the composite z-score amounted to 1.31 in assay [8]; 0.668 in [9]; 1.03 in assay [10]; 2.25 in assay [11]; 1.11 in assay [12]; 0.344 in [13]. Also, the composite z-score in assay [14] is 0.662; in assay [15] it was 1.32; in [16], 0.548; in assay [18], 1.51; in [19], 1.1. In addition, the composite Z-score in [2] was 0.799 (inactive). The z-score in assay [17] is -0.645; in assay [20] it was 0.459 (inactive).

In the case of `[N-]=[N+]=NCc1ccccc1[C@H]1OC(c2ccc(OCCCO)cc2)=N[C@@]1(Cc1ccccc1N=[N+]=[N-])C(=O)NCC(O)CO` (stereo not given in full), the composite z-score was 0.992 in [1]; 0.483 in assay [3]; -0.0859 in assay [4]; 0.7 in [5]; 1.8 in [6]; 0.0939 in assay [7]. Moreover, the composite z-score in assay [8] was 1.3; in assay [9], -0.603; in [10], 1.09; in assay [11], 0.363; in assay [12] it was 1.22; in assay [13], 0.566. Also, the composite z-score was 0.711 in [14]; 1.13 in assay [15]; -0.401 in [16]; 0.194 in assay [18]; 1.12 in assay [19]. The composite Z-score in assay [2] is 0.095 (inactive). The figures for the z-score in [17] and in assay [20] were 0.118 and -2.09 (inactive), respectively.

As for `COCCOC(=O)N1C(=O)[C@@]2(c3cc(C#CC4=CCCCC4)ccc31)[C@H](C(=O)Nc1nc3ccccc3s1)[C@H]1C(=O)O[C@H](c3ccccc3)[C@H](c3ccccc3)N1[C@@H]2c1ccc(O)cc1`, the composite z-score was 0.817 in assay [1]; -0.0279 in [3]; -0.166 in assay [4]; 0.661 in [5]; 1.68 in assay [6]; 0.61 in assay [7]. For the same compound, the composite z-score worked out at 1.31 in [8]; 0.408 in [9]; 1.18 in [10]; 0.174 in assay [11]; 1.21 in assay [12]; 1.38 in [13]. Also, the composite z-score in assay [14] amounted to 0.362; in assay [15], 1.39; in assay [16], 1.7; in [18], 0.869; in [19], 0.529. Also, the composite Z-score in assay [2] was 2.58 (inactive). The z-score in assay [17] is -2.1; in assay [20], -1.5 (inactive).

With `CC1CC/C=C\[C@H]2OC34C=CCN(Cc5ccccc5)C(=O)[C@H]3N(C(CO)C(C)C)C(=O)[C@@H]4C2C(=O)O1` (stereo not given in full), the composite z-score in assay [1] was -1.39; in assay [3], 0.0666; in assay [4], -0.0418; in assay [5], 0.821; in assay [6] it was 0.152; in [7] it was 0.219. The composite z-score in assay [8] was -0.271; in [9], -0.398; in assay [10], -0.355; in [11], -0.696; in [12], -1.03; in assay [13], -0.475. The composite z-score is -0.798 in [14]; -0.528 in assay [15]; -0.81 in assay [16]; -0.722 in [18]; 0.389 in [19]. Also, in assay [2], the composite Z-score is -0.263 (inactive). The z-score in assay [17] is 1.32; in assay [20] it was -1.15 (inactive).

Consider `NCCCCCNC(=O)[C@H]1C[C@H]2C(=O)N3CCC[C@H]3C(=O)N2[C@H]1c1cccc(OCCO)c1`, for which the composite z-score in assay [1] was found to be 0.729; in assay [3] it was 0.185; in assay [4], 0.0305; in [5] it was 0.705; in [6] it was 1.59; in assay [7], 0.466. For the same compound, the composite z-score in assay [8] was 0.967; in [9], 0.18; in [10], 0.894; in assay [11] it was 3.3; in [12], 0.987; in [13], 0.0204. The composite z-score in assay [14] is 0.83; in [15], 0.208; in assay [16], -0.146; in [18], -0.285; in assay [19] it was 1.29. In addition, the composite Z-score in [2] was 0.325 (inactive). The results for the z-score in assay [17] and in [20] were -0.705 and -0.165 (inactive), respectively.

As for `COc1ccc(CCNC(=O)[C@@]2(Cc3ccccc3I)c3ccccc3C(=O)N(C3CCCCC3)[C@H]2c2ccc(CO)cc2)cc1`, the composite z-score is 0.471 in assay [1]; -0.0647 in [3]; -0.162 in assay [4]; 0.218 in [5]; 1.5 in assay [6]; -0.167 in assay [7]. Moreover, the composite z-score in assay [8] is 0.621; in assay [9] it was -0.718; in [10], 0.969; in [11], 0.362; in [12] it was 0.839; in assay [13], 0.22. Besides, the composite z-score was 0.434 in [14]; 0.341 in [15]; -0.199 in [16]; 0.106 in [18]; 0.177 in assay [19]. The composite Z-score in assay [2] was -0.0065 (inactive). Besides, the z-score was 0.348 in assay [17] and 1.18 (inactive) in assay [20].
